Results filed as inconclusive are left out. Activity calls are given as the source filed them. Calls come from the whole dose curve; as a rule, active = well fitted inhibition curve with a large enough effect; inconclusive = small, poorly fitted or top-dose-only effect; inactive = no such curve, though single readings can be large or run the other way.

Sequence of Protein phosphatase 1D (Homo sapiens) (O15297 whole entry, looked up): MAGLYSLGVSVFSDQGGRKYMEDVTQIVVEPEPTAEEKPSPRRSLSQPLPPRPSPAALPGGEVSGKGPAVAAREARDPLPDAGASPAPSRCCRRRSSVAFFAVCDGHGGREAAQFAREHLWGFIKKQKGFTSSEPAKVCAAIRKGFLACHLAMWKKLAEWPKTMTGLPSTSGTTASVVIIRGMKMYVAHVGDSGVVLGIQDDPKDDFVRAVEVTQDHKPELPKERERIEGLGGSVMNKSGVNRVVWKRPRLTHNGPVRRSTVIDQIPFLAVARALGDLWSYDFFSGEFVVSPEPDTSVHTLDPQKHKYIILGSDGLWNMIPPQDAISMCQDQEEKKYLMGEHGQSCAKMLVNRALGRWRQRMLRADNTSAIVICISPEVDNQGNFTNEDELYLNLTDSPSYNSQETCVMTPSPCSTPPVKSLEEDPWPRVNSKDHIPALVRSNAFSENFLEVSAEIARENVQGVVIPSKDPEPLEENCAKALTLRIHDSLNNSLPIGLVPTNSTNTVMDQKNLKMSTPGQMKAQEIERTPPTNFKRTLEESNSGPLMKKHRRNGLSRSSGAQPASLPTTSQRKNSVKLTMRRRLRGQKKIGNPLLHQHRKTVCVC

The test concerns the target Protein phosphatase 1D (Homo sapiens) (UniProt O15297). As to the kind of experiment: RapidFire Mass Spectrometry qHTS Assay for Modulators of WT P53-Induced Phosphatase 1 (WIP1) (AID 1347424). The settings on record: WIP1 dephosphorylation of phosphopeptide, RapidFire MS; series mostly up to 63 µM. The text has this: Assay Provider (PI): Nathan Coussens Ph. D.
National Center for Advancing Translational Sciences (NCATS), Rockville, MD
National Institute of Health (NIH), Bethesda, Maryland
WT P53-Induced Phosphatase 1 (WIP1) is a member of the magnesium-dependent serine/threonine protein phosphatase (PPM) family and is induced by P53 in response to DNA damage. In several human cancers, the WIP1 protein is overexpressed, which is generally associated with a worse prognosis. Although WIP1 is an attractive therapeutic target, no potent, selective, and bioactive small-molecule modulator with favorable pharmacokinetics has been reported. Phosphatase enzymes are among the most challenging targets for small molecules because of the difficulty of achieving both modulator selectivity and bioavailability. Another major obstacle has been the availability of robust and physiologically relevant phosphatase assays that are suitable for high-throughput screening.
Here, we describe two orthogonal biochemical WIP1 activity assays that utilize phosphopeptides from native WIP1 substrates. We optimized a RapidFire MS assay to quantify the enzymatically dephosphorylated peptide reaction product in a 384-well format. Additionally, a redshifted Rhodamine-PBP fluorescence assay was optimized in a 1,536-well format to enable real-time WIP1 activity measurements through the detection of the orthogonal reaction product, Pi. We validated these two optimized assays by quantitative high-throughput screening against the National Center for Advancing Translational Sciences (NCATS) Pharmaceutical Collection and used secondary assays to confirm and evaluate inhibitors identified in the primary screen.
SEQUENCE No. (e.g., 1, 2, 3, etc.); […] (e.g., Cells, Incubation, Reagent, etc.); VALUE; DESCRIPTION
1; Reagent; 50 uL; dispensed assay buffer: 0.1% formic acid in water (10 uL : 40 uL) solution in column 1
3; Library Compounds; 63 nL; library compounds in DMSO, columns 3-24
4; Control Compounds; 63 nL; DMSO in wells I-P, columns 1-2, GSK830371 (10 uM, final) in wells A-H, column 2
5; Time; 1 hr; incubation
6; Substrate; 2 uL; VEPPL-pS-QETFS (10 uM) in assay buffer, column 2-24
7; Time; 5 min; incubation
8; Reagent; 2 uL; 0.5% formic acid in water, columns 2-24
9; Reagent; 38 uL; VEPPL-S-QETF*S in 0.1% formic acid, columns 2-24
10; Detection; mass spec; RapidFire mass spectrometry
NOTES (numbers refer to sequence above)
1, 2, 6; dispensed reagent in White Nunc 384-well PP microplates (264573); assay buffer: 50 mM Tris-HCl pH 7.5, 30 mM MgCl2, 1 mM TCEP, 0.1 mM EGTA, 75 ug/mL BSA.
2, 6, 8, 9; Dispensed with BioRaptr (Beckman Coulter)
2, 6, 9; Final concentrations: 10 nM WIP1; 2 uM VEPPL-pS-QETFS; 1 uM VEFFL-S-QETF*S
3 & 4; Kalypsys Pintool transfer (Wako USA), Tip wash sequence: water, DMSO, methanol, 20 sec vacuum dry.
5 & 7; incubation at room temperature
10; RapidFire mass spectrometry read using the Agilent RapidFire 360 (Clausse, 2019)
Clausse V, et al. Physiologically relevant orthogonal assay for the discovery of small-molecule modulators of WIP1 […] in high-throughput screens. J Biol Chem. 2019, 294(46): 17654-17668. doi:10.1074/jbc.RA119.010201
For the compound `COc1ccccc1OCC(O)COC(N)=O` (stereo not given), the outcome was inactive.

`CCOc1cc(N)c(Cl)cc1C(=O)NCC1CN(Cc2ccc(F)cc2)CCO1` (stereo not given): the outcome was inactive.

`Cc1oc(=O)oc1CN1CCN(c2cc3c(cc2F)c(=O)c(C(=O)O)c2n3C(C)S2)CC1` (stereo not given): the compound was classed as inactive.

Turning to `C[C@@H](NCCCc1cccc(C(F)(F)F)c1)c1cccc2ccccc12`, the outcome was inactive.

For the compound `CC(C(=O)O)c1ccc2c(c1)CC(=O)c1ccccc1S2` (stereo not given), the result was inactive.

As to `CN1CCN(c2c(F)cc3c(=O)c(C(=O)O)cn(CCF)c3c2F)CC1`, the call was inactive.

As to `OC(Cn1cncn1)(Cn1cncn1)c1ccc(F)cc1F`, the call was inactive.

Regarding `CCc1c2c(nc3ccc(OC(=O)N4CCC(N5CCCCC5)CC4)cc13)-c1cc3c(c(=O)n1C2)COC(=O)[C@]3(O)CC`, the outcome was inactive.

With `CC(C)OC(=O)C(C(=O)OC(C)C)=C1SC=CS1`, the outcome was inactive.

For the compound `COCCCOc1cc(C[C@@H](C[C@H](N)[C@@H](O)C[C@H](C(=O)NCC(C)(C)C(N)=O)C(C)C)C(C)C)ccc1OC`, the compound was classed as inactive.

With `CC[C@H](NC(C)C)[C@H](O)c1ccc(O)c2[nH]c(=O)ccc12`, the compound was classed as inactive.

On to `Cc1nnc(NS(=O)(=O)c2ccc(N)cc2)s1`, for which the compound was called inactive.

Turning to `CN1CCCC(n2nc(Cc3ccc(Cl)cc3)c3ccccc3c2=O)CC1` (stereo not given), the compound was called inactive.

On to `CCCCc1oc2ccc(NS(C)(=O)=O)cc2c1C(=O)c1ccc(OCCCN(CCCC)CCCC)cc1`, for which the call was inactive.

On to `CCOCC(O)COc1ccc(NC(=O)CC[S+](C)C)cc1` (stereo not given), for which the compound was called inactive.

Take `CC1(C)[C@H](C(=O)O)N2C(=O)C[C@H]2S1(=O)=O`: the compound was classed as inactive.

With `COc1cc2c(Nc3ccc(Br)cc3F)ncnc2cc1OCC1CCN(C)CC1`, the compound was classed as inactive.

In the case of `COC(=O)Nc1nc2ccc(S(=O)c3ccccc3)cc2[nH]1` (stereo not given), the outcome was inactive.

In the case of `Nc1[nH]c(=O)ncc1F`, the compound was classed as inactive.

On to `CC(C)OC(=O)OCOP(=O)(CO[C@H](C)Cn1cnc2c(N)ncnc21)OCOC(=O)OC(C)C`, for which the call was inactive.

As to `Cn1nnc2c(C(N)=O)ncn2c1=O`, the call was inactive.

As for `CNCC[C@H](Oc1cccc2ccccc12)c1cccs1`, the call was inactive.

In the case of `Cc1c(-c2ccc(O)cc2)n(Cc2ccc(OCCN3CCCCCC3)cc2)c2ccc(O)cc12`, the outcome was inactive.

For the compound `C[C@@H]1C[C@H]2[C@@H]3CCC4=CC(=O)C=C[C@]4(C)[C@@]3(Cl)[C@@H](O)C[C@]2(C)[C@@]1(OC(=O)c1ccco1)C(=O)CCl`, the result was inactive.

Consider `CC[C@H](C)C(=O)O[C@H]1C[C@@H](C)C=C2C=C[C@H](C)[C@H](CC[C@@H]3C[C@@H](O)CC(=O)O3)[C@H]21`, for which the outcome was inactive.

As for `Cc1cccc(Nc2ccncc2S(=O)(=O)NC(=O)NC(C)C)c1`, the call was inactive.

As to `O=C(N[C@H](CO)[C@H](O)c1ccc([N+](=O)[O-])cc1)C(Cl)Cl`, the call was inactive.

For `COc1cc(NS(=O)(=O)c2ccc(N)cc2)nc(OC)n1`, the compound was called inactive.

As for `COc1c(N2CCNC(C)C2)c(F)cc2c(=O)c(C(=O)O)cn(C3CC3)c12` (stereo not given), the result was inactive.

For the compound `CC(N)C12CC3CC(CC(C3)C1)C2` (stereo not given), the result was inactive.

With `O=P(O)(O)C(O)(Cc1cccnc1)P(=O)(O)O`, the compound was classed as inactive.

For `Cc1onc(-c2ccccc2Cl)c1C(=O)N[C@@H]1C(=O)N2[C@@H]1SC(C)(C)[C@@H]2C(=O)O`, the outcome was inactive.

As to `Cc1cccc(N(C)C(=S)Oc2ccc3ccccc3c2)c1`, the compound was classed as inactive.

Regarding `COc1ncnc(NS(=O)(=O)c2ccc(N)cc2)c1OC`, the result was inactive.

As to `CO[C@@]12[C@H](COC(N)=O)C3=C(C(=O)C(C)=C(N)C3=O)N1C[C@@H]1N[C@@H]12`, the compound was called inactive.

For `Nc1ccc(S(=O)(=O)Nc2ccccn2)cc1`, the call was inactive.

As for `CC(=O)[C@H]1CC[C@H]2[C@@H]3CC=C4C[C@@H](O)CC[C@]4(C)[C@H]3CC[C@]12C`, the compound was called inactive.

On to `CN(C)CCc1c[nH]c2ccc(CS(=O)(=O)N3CCCC3)cc12`, for which the call was inactive.

Regarding `COc1cc(NCc2ccc3nc(N)nc(N)c3c2C)cc(OC)c1OC`, the call was inactive.

`CCOC(=O)[C@H](CCc1ccccc1)N[C@H]1CS[C@H](c2cccs2)CN(CC(=O)O)C1=O`: the outcome was inactive.

The record behind these values is PubChem BioAssay (NCATS).
